The values that follow come from PubChem BioAssay (NCATS).

Results filed as inconclusive are left out. Where a call stands in place of a potency, no number is given. Activity calls are given as the source filed them. Calls follow the shape of the dose curve; as a rule, active = well fitted inhibition curve with a large enough effect; inconclusive = small, poorly fitted or top-dose-only effect; inactive = no such curve, though single readings can be large or run the other way.
Potency is read from the fitted curve at half-maximal effect.

Sequence of Cytochrome P450 2C19 (Homo sapiens) (P33261 whole entry, looked up): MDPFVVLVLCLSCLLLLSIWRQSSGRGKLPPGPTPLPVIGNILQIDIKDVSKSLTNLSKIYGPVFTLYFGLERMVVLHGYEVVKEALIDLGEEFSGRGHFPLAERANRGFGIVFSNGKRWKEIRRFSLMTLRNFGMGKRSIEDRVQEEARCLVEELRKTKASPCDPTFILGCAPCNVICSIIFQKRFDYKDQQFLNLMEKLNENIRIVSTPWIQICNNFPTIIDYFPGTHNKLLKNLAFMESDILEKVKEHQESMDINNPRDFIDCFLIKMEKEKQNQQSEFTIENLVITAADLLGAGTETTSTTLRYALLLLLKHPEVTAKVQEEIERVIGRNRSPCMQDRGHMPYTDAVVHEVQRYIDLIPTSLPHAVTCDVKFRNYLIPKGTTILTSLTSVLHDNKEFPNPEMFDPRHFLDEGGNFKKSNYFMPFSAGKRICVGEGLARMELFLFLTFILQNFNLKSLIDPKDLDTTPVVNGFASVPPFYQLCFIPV

The target of this assay is Cytochrome P450 2C19 (Homo sapiens) (UniProt P33261). As to the kind of experiment: qHTS Assay for Inhibitors and Substrates of Cytochrome P450 2C19 (AID 899). Also: nearly all actives have a fitted effect of over 60% in size. Conditions: recombinant CYP2C19, luciferin-H EGE luminescence; series mostly up to 11.4 µM. A digest of the protocol:
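Luminescence readout of luciferin formed from 10uM Luciferin-H EGE (KM level) by 5 nM CYP2C19 in 50mM KPO4. 60 min NADPH-driven reaction at 37C after 10 min compound preincubation; data scaled to 57uM ketoconazole inhibition.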
Regarding `O=C1[C@H]2[C@H]3[C@H](O)[C@H](O)C/C(=N/OC[C@@H](O)COCc4ccco4)[C@@H]3CC[C@@H]2C(=O)N1C[C@@H]1CCCO1`, the Potency result was “inactive”. To `CC(=O)OC[C@H]1O[C@@H](O/N=C2/[C@H]3O[C@@H]3[C@@H](O)[C@H]3[C@H]2CCn2c(=O)n(-c4ccccc4)c(=O)n23)[C@H](OC(C)=O)[C@@H](OC(C)=O)[C@@H]1OC(C)=O` belongs “inactive”. To `CCN1C(=O)[C@@H]2[C@H]3C(=CC[C@@H]2C1=O)C1(OCCCO1)[C@H]1O[C@@H]1[C@H]3O` belongs 1.58 µM (active).

Take `O=C1[C@H]2[C@H]3[C@H](O)[C@H](O)C/C(=N/OCc4ccccc4)[C@H]3CC[C@@H]2C(=O)N1C[C@@H]1CCCO1`: the Potency entry was “inactive”. To `COC(=O)[C@H](Cc1ccccc1)NC(=O)[C@@H](C)CO` belongs 1.26 µM (active); to `C[C@@H]1/C=C\CC(=O)OC[C@H](C)C(=O)N[C@@H](C)C(=O)OC1`, “inactive”; to `CC(=O)OC[C@@H]1O[C@H](C/C=N\O[C@@H](C)c2cn([C@H]3COC[C@H]3O)nn2)C=C[C@@H]1OC(C)=O`, “inactive”. To `Cc1ccc(S(=O)(=O)N[C@H]2COC(=O)C/C=C\[C@@H](C)[C@H](NS(=O)(=O)c3ccc(C)cc3)COC(=O)[C@H](C)NC(=O)C/C=C\[C@H]2C)cc1` belongs “inactive”; to `CO[C@@H]1COC(=O)[C@H]2CCCN2C(=O)[C@@H](C)COC(=O)CCC[C@H]1C`, “inactive”. To `CO[C@@H]1COC(=O)[C@H](Cc2ccccc2)NC(=O)C/C=C\[C@@H](C)[C@H](OC)COC(=O)[C@@H](C)NC(=O)C/C=C\[C@H]1C` belongs “inactive”; to `COC(=O)C/C=C\[C@@H](C)[C@@H](/C=N\O[C@@H](C)c1cn([C@H]2COC[C@H]2O)nn1)OC`, “inactive”. `CO[C@@H]1COC(=O)[C@H]2CCCN2C(=O)C/C=C\[C@@H](C)[C@H](OC)COC(=O)[C@H]2CCCN2C(=O)C/C=C\[C@H]1C`: the Potency result was “inactive”. On to `CO[C@@H]1COC(=O)[C@H](C)NC(=O)C/C=C\[C@@H](C)[C@@H](NS(=O)(=O)c2ccc(C)cc2)COC(=O)C/C=C\[C@@H]1C`, for which the Potency entry was “inactive”. To `CC(C)=NO[C@@H](C)c1cn([C@@H]2COC[C@@H]2O)nn1` belongs “inactive”; to `C=CC1=C[C@@H](O)C2OC2C12OCCCO2` (some centres undefined), “inactive”; to `CC(C)=CCC/C(C)=C/CO/N=C1/C[C@@H](O)[C@@H](O)[C@@H]2[C@@H]3C(=O)N(Cc4ccccc4)C(=O)[C@H]3CC[C@@H]12`, “inactive”. To `COc1ccc(O[C@H]2C=C[C@@H](c3ccccc3)O[C@H]2COC(=O)N2CCCCC2)cc1` belongs 0.501 µM (active). To `C#CCCCO/N=C1/C[C@@H](O)[C@@H](O)[C@@H]2[C@@H]3C(=O)N(Cc4ccccc4)C(=O)[C@H]3CC[C@@H]12` belongs “inactive”.

As to `O=C1C[C@H](c2ccccc2)[C@@H](c2ccc(Br)cc2)O1`, the Potency is 0.398 µM (active). To `C[C@@H]1OC2C3=C(C(=O)[C@H]4O[C@@H]4[C@H]3O)[C@@H]1[C@H]1[C@H](C)OC=C3[C@H](O)[C@H]4O[C@H]4/C(=N\OCc4ccccc4)[C@@]321` belongs “inactive”. To `CO[C@@H]1COC(=O)[C@@H](CCSC)NC(=O)C/C=C\[C@@H](C)COC(=O)[C@H](C)NC(=O)C/C=C\[C@H]1C` belongs “inactive”; to `CO/N=C\[C@@H](NS(=O)(=O)c1ccc(C)cc1)[C@H](C)/C=C\CC(=O)OC`, 3.16 µM (active); to `CC(=O)OC[C@@H]1O[C@@H](O/N=C2/C[C@@H](O)[C@@H](O)[C@@H]3[C@@H]4C(=O)N(C(C)(C)C)C(=O)[C@H]4CC[C@H]23)[C@H](OC(C)=O)[C@H](OC(C)=O)[C@@H]1OC(C)=O`, “inactive”.

As to `C[C@H]1COC(=O)[C@H]2CCCN2C(=O)[C@@H](C)COC(=O)[C@H](Cc2ccccc2)NC1=O`, the Potency entry was “inactive”.
